# Screening results: PubChem BioAssay, several laboratories
# Only some compounds are listed: those with a hit (about 1.9% of all), similar ones and a draw of the others.
# dFosB act – activators of delta FosB homodimer, primary screen, biochemical, fluorescence polarization, TAMRA-CDK5 oligo, single point | Protein FosB (Mus musculus), P13346 | purified delta FosB; percent of positive-control signal above neutral wells | activation, % at 25 µM | 0.99% of 340,000 active | AID 493131, 2011;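 active = mean activation above about 17%, with every replicate also reaching it, limit read from the data, passing the limit was not always enough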
# INS-1E GSIS act – GLuc luminescence reporter in INS-1E cells, primary screen for activators of glucose-dependent secretion of insulin; INS-1E GLuc reporter insulin secretion, 2-3 h; activation, % at 16.6 µM; 0.61% of 370,000 active; AID 743287, 2014;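 active = lowest replicate activation of at least 40%, so every replicate reaches that level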
# Vif imaging – HIV Vif self-association inhibitors, primary screen, imaging, HEK293T, single point; HEK293T cells, Vif self-association by quenched fluorescence, 24 h; inhibition, % at 7.49 µM; 0.35% of 340,000 active; AID 602346, 2012; in the data active = inhibition above about 50%, passing the limit was not always enough
# Neddyl block – inhibitors of cullin neddylation, primary screen, biochemical, TR-FRET, uHTS, NAE and Ubc12. inhibition, % at 25 µM. 0.58% of 360,000 active; in the data active = inhibition above about 36%
# Target sequence (P61081 whole entry, looked up): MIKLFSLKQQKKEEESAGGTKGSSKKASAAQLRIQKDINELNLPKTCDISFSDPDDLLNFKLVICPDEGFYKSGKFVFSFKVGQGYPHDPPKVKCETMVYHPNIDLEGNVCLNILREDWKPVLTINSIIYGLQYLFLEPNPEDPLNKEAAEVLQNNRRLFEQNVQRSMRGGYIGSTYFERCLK
# Target sequence (Q13564 whole entry, looked up): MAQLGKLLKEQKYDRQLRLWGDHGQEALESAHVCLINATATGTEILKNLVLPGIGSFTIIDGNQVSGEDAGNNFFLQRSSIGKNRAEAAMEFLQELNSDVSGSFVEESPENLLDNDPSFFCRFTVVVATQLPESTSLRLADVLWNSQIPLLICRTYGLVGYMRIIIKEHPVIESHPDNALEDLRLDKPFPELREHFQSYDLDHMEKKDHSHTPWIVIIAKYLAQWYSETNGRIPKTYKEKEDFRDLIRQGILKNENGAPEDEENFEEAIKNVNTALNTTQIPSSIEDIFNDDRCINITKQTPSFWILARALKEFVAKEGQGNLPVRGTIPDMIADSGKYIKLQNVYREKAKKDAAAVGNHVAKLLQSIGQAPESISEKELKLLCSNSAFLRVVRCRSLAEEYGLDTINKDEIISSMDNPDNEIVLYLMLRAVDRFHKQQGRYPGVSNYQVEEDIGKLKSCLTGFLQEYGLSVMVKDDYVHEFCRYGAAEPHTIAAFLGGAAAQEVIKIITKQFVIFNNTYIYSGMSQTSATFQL
# Bfl-1 A1 inh – caspase 3/7 activation in MEF A1-2A-BIM cells, primary screen, A1 inhibitor project, cell-based, luminescence, HTS | Caspase-Glo 3/7 luminescence, 3 h; percent of clofoctol response, vehicle zero | caspase activation, % (concentration not given with the values) | 0.066% of 330,000 active;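 active = over half of replicate activation scores above 10%, or exactly half above 10 with the replicate mean above 10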
# Numbers stand for hits; . = inactive; ? = inconclusive; / = no result shown.
SMILES,dFosB act,INS-1E GSIS act,Vif imaging,Neddyl block,Bfl-1 A1 inh
Cc1cc(=O)oc2cc(NC(=O)c3ccc(OC(F)F)cc3)ccc12,.,.,.,/,.
COc1ccc(-c2cn(CC[C@@H]3CC[C@@H](NC(=O)NC(C)C)[C@H](CO)O3)nn2)cc1,/,.,/,/,/
CC(C)NC(=O)N(C)C[C@@H]1Oc2ncc(-c3cccc(C#N)c3)cc2C(=O)N([C@@H](C)CO)C[C@@H]1C,/,.,/,/,/
Cc1ccc(-c2nc(NCCCO)c3ccccc3n2)cc1,.,/,.,.,.
CC(C)NC(=O)Nc1ccc2c(c1)C(=O)N([C@@H](C)CO)C[C@H](C)[C@@H](CN(C)C(=O)NC(C)C)OCCCC[C@H](C)O2,/,.,/,/,/
Oc1ccc(C[C@H]2CNC(=S)N2CC2CCCN2C[C@H](Cc2ccc(O)cc2)N2C[C@H](Cc3ccccc3)N(CC3CCCCC3)C2=S)cc1 (stereo partly specified),49,.,.,.,/
Nc1ccc(O)cc1C(=O)OCC(=O)c1ccc(C2CCCCC2)cc1,.,.,.,40,.
COc1ccc(C=O)cc1Cn1c(=O)n(CCC(=O)NCc2ccco2)c(=O)c2sccc21,94,.,.,.,.
Nc1nc(N)c(N=O)c(Nc2ccc(Cl)c(Cl)c2)n1,/,.,/,.,/
O=C(NCCCn1ccnc1)C(=O)NCC(c1cccnc1)N1CCN(c2ccccc2)CC1 (stereo unspecified),.,.,54,.,/
CCOC(=O)c1c(-c2ccc(-c3ccccc3)cc2)csc1NC(=O)CNCCN(C)C,.,180,.,.,.
COCC#Cc1ccc2c(c1)O[C@H](CN(C)S(=O)(=O)c1cccc(F)c1)[C@H](C)CN([C@H](C)CO)S2(=O)=O,/,.,/,/,/
NNC(=O)c1cccnc1Oc1ccccc1,.,44,.,.,.
CCOC(=O)C1=C(C)NC(C)=C(C(=O)OC)C1c1cccc([N+](=O)[O-])c1 (stereo unspecified),.,.,135,.,.
N#Cc1cccc(-c2ccc([C@@H]3[C@@H]4CN(S(=O)(=O)c5ccc(-c6ccccc6)cc5)C[C@H]3N4)cc2)c1,/,556,/,/,/
CCCNC(=O)C[C@@H]1CC[C@H]2[C@@H](COc3ccc(NC(=O)C4CCOCC4)cc3C(=O)N2C)O1,/,.,/,/,/
c1ccc2c(NCCc3c[nH]c4ccccc34)c3ccccc3nc2c1,123,.,.,.,.
CC1=CC(=C(C#N)C#N)C=C(C)N1CCN1CCN(C(=O)Nc2ccc(Cl)c(Cl)c2)CC1,50,.,.,.,.
COc1cc(OC)cc(C(=O)NC(C(=O)Nc2ccc3c(c2)OCO3)C(C)C)c1 (stereo unspecified),.,.,125,.,.
COc1ccc(CC(=O)Nc2ccc(-c3noc(COc4ccccc4C)n3)cc2)cc1,.,/,.,.,.
COc1cc(C(=O)NCCc2cn3ccccc3n2)cc(OC)c1OC,.,.,.,.,.
N#CC1=C(N)Oc2cc(N)ccc2C1c1ccc(Cl)cc1 (stereo unspecified),.,.,.,.,.
Cc1sc2cc3c(c(C(=O)c4ccccc4)[n+]2c1C)-c1cccc2cccc-3c12,/,.,/,/,.
O=c1c2sccc2n(Cc2cccc(F)c2)c(=O)n1-c1ccc(F)cc1,.,46,.,.,.
CC(=O)Nc1nc(C)c(-c2csc(Nc3cccc([N+](=O)[O-])c3)n2)s1,.,134,.,.,.
SMILES,dFosB act,INS-1E GSIS act,Vif imaging,Neddyl block,Bfl-1 A1 inh
COc1ccc(Cn2c(O)c(/C=N/NC(=O)c3cccnc3)c3ccccc3c2=O)cc1,.,.,.,43,/
CN(C)c1ccc(C(O)Cc2nc3ccccc3n2C)cc1 (stereo unspecified),.,.,120,.,.
O=C1CCC/C(=N/NC(=O)c2cc(NS(=O)(=O)c3cccs3)cc(NS(=O)(=O)c3cccs3)c2)C1,.,.,.,.,.
C/C=C/c1cnc2c(c1)C(=O)N([C@@H](C)CO)C[C@H](C)[C@@H](CN(C)Cc1cncnc1)O2,/,.,/,/,/
CC1(C)Cc2c(c(-c3ccco3)nc3sc4c(NCCO)ncnc4c23)CO1,.,88,.,/,.
C[C@@H]1CN([C@H](C)CO)C(=O)c2cc(-c3cccc(F)c3)cnc2O[C@H]1CN(C)CC1CCOCC1,/,.,/,/,/
OC[C@@H]1CN(Cc2ccc(Cl)cc2)C[C@H](n2cnc3c(Nc4ccccc4)ncnc32)O1,/,.,.,47.3,/
CN(C)C(=O)COC(=O)/C=C/c1cn(-c2ccccc2)nc1-c1cccs1,.,.,.,41.2,.
Cc1ccc(C(=O)c2sc3nc4c(cc3c2N)CCC4)cc1,.,74,.,.,.
Cc1nc(NCc2ccc3c(c2)OCO3)c2nnn(Cc3ccccc3)c2n1,.,50,/,.,.
CSc1cccc(NC(=S)N(CCCN2CCCC2)Cc2cccn2Cc2ccc(Cl)cc2)c1,27,.,.,.,.
COCC(=O)Nc1ccc2c(c1)[C@@H]1C[C@H](CC(=O)NC3CCCCC3)O[C@H](CO)[C@@H]1O2,/,.,/,/,/
CCNC(=O)C[C@H]1CC[C@H](NC(=O)NC2CCCCC2)[C@@H](CO)O1,/,.,/,/,/
Clc1ccc2c(N/N=C/c3ccccc3Br)ccnc2c1,46,.,.,.,.
N#Cc1ccc(-c2ccc([C@@H]3[C@@H](CO)N4C(=O)CN(C(=O)Cc5ccccc5)C[C@H]34)cc2)cc1,/,.,/,/,/
NCCNc1ccc(C(=O)N2c3ccccc3Sc3ccccc32)cc1[N+](=O)[O-],54,/,.,.,?
CCCCNC(=O)c1cc2nc(-c3ccc(OC)cc3)cc(C(F)(F)F)n2n1,/,.,.,.,/
Cc1cc(NC(=O)COC(=O)CCS(=O)(=O)c2cc(Cl)ccc2Cl)no1,.,41,.,.,.
O=C(NC1CCCCCC1)C1CCC(=O)N(Cc2ccccc2F)C1 (stereo unspecified),.,.,.,.,.
C[C@H](CO)N1C[C@H](C)[C@H](CN(C)CC2CCCCC2)Oc2c(NC(=O)C3CCCCC3)cccc2C1=O,/,.,/,/,/
Cc1ccc(-n2nc3c(N4CCC(C(=O)NCc5cccc(F)c5)CC4)nnc(C)c3c2C)cc1,.,/,.,42,.
O=C(NCc1ccco1)c1ccc2c(=O)n(CCC3=CCCCC3)c(=O)[nH]c2c1,.,68,.,.,.
C[C@@H]1CCCCO[C@@H](CN(C)C(=O)Nc2ccc3c(c2)OCO3)[C@@H](C)CN([C@H](C)CO)C(=O)c2cc(NC(=O)Cc3ccccc3)ccc2O1,/,.,/,/,/
c1ccc(-c2n[nH]c3ccccc23)cc1,.,.,.,.,.
COc1cccc(NC(=O)CN(C)C(=O)Cn2[nH]c(=O)c3ccccc3c2=O)c1,.,41,.,.,.
Cc1ccc(C(=O)C[n+]2cccc3ccccc32)cc1,.,/,.,.,.
COc1ccc(C(C)=O)cc1Cn1cnc2c(cnn2C)c1=O,.,50,.,.,.
O=C(Nc1ccc(F)c(Cl)c1)c1csc([C@@H]2C[C@H](O)[C@@H](CO)O2)n1,/,.,.,.,/
C[C@@H]1CN([C@H](C)CO)C(=O)c2cc(NC(=O)CCCN(C)C)ccc2O[C@H]1CN(C)C(=O)Nc1ccc(F)cc1,/,.,/,/,/
